BoNT F protease: blocks Botulinum neurotoxin F light chain protease | 0.22% of 360,000 active | AID 588497 | inhibition, % at 10 µM | Multiplex microsphere protease cleavage assay, flow cytometry; in the data active = inhibition above about 35%, passing the limit was not always enough; inconclusive = no clear call, values can overlap the other calls
Bead autofluor: compound fluorescence in toxin protease inhibitor counterscreen; compound autofluorescence counterscreen, microsphere flow cytometry; active compounds read high; fluorescence intensity (test concentration not listed); 3.1% of 360,000 active; AID 624483; in the data active = fluorescence intensity above about 16000; inconclusive = no clear call, values can overlap the other calls
BoNT A protease: blocks Botulinum neurotoxin A light chain protease | multiplex microsphere protease substrate cleavage, flow cytometry | 0.17% of 360,000 active | inhibition, % at 10 µM
Anthrax LF inh2: anthrax lethal factor protease inhibition. multiplex microsphere protease cleavage assay, LF. 0.12% of 360,000 active. P15917. inhibition, % at 10 µM
Each line names hits and unclear results; the compound was inactive in the other large screens. Sampled rows, rich in hits. Any-hit rate of the full collection: about 3.5%. Cut-off read from the data, not from the text of the source, unless noted: active = inhibition above about 30%; inconclusive = no clear call, values can overlap the other calls; inactive = below that.

CC(=O)NC(c1ccc(F)c(F)c1)c1nc(-c2ccncc2)cs1 (configuration not stated)	none
Cc1ccc(S(=O)(=O)N2CCCC2)cc1S(=O)(=O)N1CCCC1	none
COc1ccc(-c2noc(CSc3nnc(Cc4ccccc4)n3-c3ccc(Cl)cc3)n2)cc1	Bead autofluor 24663
COc1ccccc1N1CCN(Cc2cccc(OC)c2O)CC1	Bead autofluor 21009
c1csc(CNCCN2CCOCC2)c1	Bead autofluor 16263
O=C(CCn1c(=S)[nH]c2ccccc2c1=O)NCC1CCCO1 (configuration not stated)	Bead autofluor 21058
O=C(O)c1ccc(Cl)c(NC(=O)C2CCCN2S(=O)(=O)c2cccc3nsnc23)c1 (configuration not stated)	Bead autofluor 20420
COc1cccc(-n2nnc3c(=O)n(CC(=O)N4CCC(C)CC4)cnc32)c1	none
CN(C)c1nc(NCc2ccccc2)nc(SCC(=O)Nc2ccc(Cl)c(Cl)c2)n1	Bead autofluor 19687
Cc1[nH]c(=O)[nH]c(=O)c1C=CC(=O)NC(CO)CS(=O)Cc1ccccc1 (configuration not stated)	none
CCN(CC)C(=O)c1[nH]cnc1C(=O)NCC(=O)OC(C)(C)C	none
CCOC(=O)/C=C1\CC(=O)Nc2nonc2N1	Bead autofluor 22714
Cn1c(=O)c2c(nc(CN3CCN(C(=O)c4ccco4)CC3)n2Cc2cccc(Cl)c2)n(C)c1=O	Bead autofluor 22343
COc1ccc(NC(=O)C(C)N2c3cccc4cccc(c34)S2(=O)=O)cc1 (configuration not stated)	Bead autofluor 22225
CC1CCCCC1NC(=O)CCCn1c(=S)[nH]c2ccccc2c1=O (configuration not stated)	none
Cc1ccccc1Oc1ccc2c(c1)[C@@H]1C[C@H](N(C)C(=O)c3ccc(C#N)cc3)[C@H]([C@H](C)O)C(=O)N1CC2	none
N#CCC(=O)Nc1ccc(C(=O)OCC(=O)NC2CCCc3ccccc32)cc1 (configuration not stated)	none
COc1ccccc1NS(=O)(=O)c1cn(C)cn1	none
NC(=O)CN1CCCC1=O	none
CCCCn1c(SCC(=O)Nc2nnc(CC)s2)nc2c1c(=O)n(C)c(=O)n2C	Bead autofluor 21466, BoNT A protease inconclusive
Cc1cccc(OCC(=O)Nc2cc(NC(=O)COc3cccc(C)c3)cc(C(=O)O)c2)c1	none
CCOc1ccc(NS(=O)(=O)c2ccc(C(=O)N(C)Cc3cccc(OC)c3OC)cc2)cc1	none
O=C(Nc1nc2ccccc2s1)c1cccc(S(=O)(=O)N2CCc3ccccc32)c1	none
Cc1cccn2c(=O)c3cc(C(=O)NCc4ccco4)c(=N)n(C(C)C)c3nc12	Bead autofluor 16268
COc1ccc(N2CCN(S(=O)(=O)CC34CCC(CC3=O)C4(C)C)CC2)cc1 (configuration not stated)	none
O=C1CCC([N+](=O)[O-])C(C2CC=CCC2)N1 (configuration not stated)	none
CCN1c2ccccc2NC2N=C(OC)C(c3ccccc3)C21 (configuration not stated)	Bead autofluor 25940, BoNT A protease inconclusive
COc1ccc(-c2nnn(CC(=O)N(C3CCCC3)C(C)C(=O)NC3CCCC3)n2)cc1OC (configuration not stated)	none
CCOC(=O)/C=C1/N(C)c2ccccc2C1(C)C	none
CCCCOCCCNc1ncnc2c1[nH]c1ccccc12	Bead autofluor 23545
CCOC(=O)CSc1ncc(OC)c(Sc2ccc(OC)cc2)n1	Bead autofluor 20771
Cc1ccc(C(=O)CCC(=O)OCC(=O)N2CCN(S(=O)(=O)c3ccc(C)cc3C)CC2)cc1	none
N#Cc1cc(Oc2ccc3ccccc3c2)c(-n2nnc3ccccc32)cc1C#N	Bead autofluor 20725
CN(C)c1ccc(CNn2cnnc2SCc2ccccc2F)cc1	Bead autofluor 19034
O=C(NC(=S)NCCN1CCOCC1)c1ccc(Cl)cc1	BoNT F protease 54
N#CCCN(CCC#N)C(=O)c1ccc2c(c1)OCO2	Bead autofluor 20717
Cc1cc(Br)ccc1N1C(=O)CC(=O)NC1=O	Bead autofluor 20409
Cn1c(SCCOc2ccc(F)cc2)nnc1-c1ccncc1	none
COc1ccc(-c2nnc(SCc3c(C)noc3C)n2N)cc1OC	Bead autofluor 19531
COc1ccc(NC(=O)CSc2nc(C)c3c(c2C#N)CCCC3)cc1	Bead autofluor 21814
COc1ccc(Br)c(C(=O)OCC(=O)N2CCC(Cc3ccccc3)CC2)c1	Bead autofluor inconclusive
Cc1ccc(S(=O)(=O)N2CCC(C(=O)NCCCN3CCCC3=O)CC2)cc1	none
Cc1ccc(O)c(NC(=O)c2ccc3c(c2)C(=O)N(Cc2ccco2)C3=O)c1	none
Cc1ccc(C)c(NC(=O)c2ccc(N(C)S(C)(=O)=O)cc2)c1	Bead autofluor 20420
COc1ccc(NC(=O)NCCN2CCc3ccccc3C2)cc1	none
C=CCn1c(SCc2ccc(C#N)cc2)nnc1-c1ccccc1	Bead autofluor 22580
CCn1c(SCC(=O)N2CCN(c3ccccc3)CC2)nc2c([nH]c3ccccc32)c1=O	none
O=C(c1ccc(Cl)c([N+](=O)[O-])c1)N1CCCc2ccccc21	BoNT F protease inconclusive
C=CCn1c(SCc2ccc(C#N)cc2)nnc1-c1cccc(OC)c1	none
CC1C(=NO)C(C)C(c2ccccc2)NC1c1ccccc1 (configuration not stated)	Bead autofluor 22855, BoNT A protease inconclusive
CN(CC(=O)Nc1ccc(F)c(F)c1F)C(=O)C1(c2ccccc2)CC1	none
O=C(COC(=O)c1cc(S(=O)(=O)N2CCCC2)ccc1O)NCCc1ccccc1	none
CN(C(=O)COC(=O)/C=C/c1cccs1)C1CCCCC1	none
COc1ccccc1N1CCN(c2cc(=O)n(-c3ccccc3Cl)c(=O)[nH]2)CC1	Bead autofluor 21673
CCOc1ccccc1NC(=O)C1C2C=CC(C2)C1C(=O)O (configuration not stated)	Bead autofluor 25672
O=C1CN(C(=O)CSc2nnnn2-c2ccc(Cl)cc2)c2ccccc2N1	Bead autofluor 21884, BoNT A protease inconclusive
COCCn1c(SCC(=O)Nc2sc(C)c(C)c2C#N)nnc1-c1ccc(OC)cc1	Bead autofluor 22774
Cn1c(SCc2nc(-c3ccccc3)no2)nnc1-c1ccco1	BoNT F protease inconclusive
COc1ccc(-c2nnc3sc(-c4ccccc4OC)nn23)cc1	none
CC(=O)Cc1ccccc1OCC(=O)O	Bead autofluor 16749
CC(C)Oc1cccc(C(=O)NC(=S)Nc2ccc(Cl)c(C(=O)O)c2)c1	Bead autofluor 23433
Cc1noc(C)c1C(=O)N1CCC1(C)C(=O)NS(=O)(=O)c1cccc(Cl)c1 (configuration not stated)	none
COc1ccc(OC)c(S(=O)(=O)Nc2cccc(F)c2)c1	Bead autofluor 16709
CCCS(=O)(=O)NC(=O)C1(C)CCN(C(=O)c2ccc(OC(F)F)cc2)C1 (configuration not stated)	none
COc1ccc(OC)c(N(CC(=O)N2CCC(C)CC2)S(=O)(=O)c2ccccc2)c1	Bead autofluor 20367, BoNT A protease inconclusive
O=C(CS(=O)c1cccc(Cl)c1)Nc1ccccc1Cl (configuration not stated)	Bead autofluor 22003, BoNT A protease inconclusive
OCc1cn(-c2ccc(Cl)cc2)nn1	none
O=C(NCCCn1ccnc1)Nc1ccc(Cl)cc1	Bead autofluor 24742, BoNT A protease inconclusive
Cn1c(=O)cc(OCCCC(=O)NCc2ccccn2)c2ccccc21	Bead autofluor inconclusive, Anthrax LF inh2 inconclusive
CC1=C(C(=O)N2CCOCC2)CC(CC(=O)NC2CCCC2)C(=O)N1Cc1ccc(F)cc1 (configuration not stated)	none
